This is a sample that favours compounds with a hit; in the whole collection about 0.4% have one here.
GLA spleen mod: alpha-galactosidase A (human) modulation; P06280; human spleen homogenate, 4MU-alpha-Gal fluorescence, 40 min; Potency, µM (top dose mostly 80 µM), hits mostly inhibitors; 240,000 compounds, 0.008% hits
Target sequence (P06280 32-429 limits assumed): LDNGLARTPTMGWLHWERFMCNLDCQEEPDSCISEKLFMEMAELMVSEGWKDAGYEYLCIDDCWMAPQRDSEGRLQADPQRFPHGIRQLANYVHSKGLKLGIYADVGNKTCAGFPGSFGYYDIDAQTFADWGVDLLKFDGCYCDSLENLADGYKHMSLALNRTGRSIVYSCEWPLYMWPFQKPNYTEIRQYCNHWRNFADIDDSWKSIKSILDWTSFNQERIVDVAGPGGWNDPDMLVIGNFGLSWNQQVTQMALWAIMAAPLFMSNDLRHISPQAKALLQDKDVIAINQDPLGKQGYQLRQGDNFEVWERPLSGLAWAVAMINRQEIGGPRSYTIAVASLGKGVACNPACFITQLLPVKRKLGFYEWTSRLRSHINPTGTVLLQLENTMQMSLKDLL
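Human spleen homogenate (1 ug) as enzyme source, 4-methylumbelliferyl-alpha-D-galactopyranoside 1 mM final, citrate/phosphate pH 5.0 with 0.01% Tween-20. Compounds 40 min at 37C, NaOH/glycine stop; fluorescence Ex 365/Em 440, Hill-fit AC50.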
GLA inh pH 4.5: alpha-galactosidase A (human) inhibition, pH 4.5; purified enzyme, 4-MU-alpha-Gal fluorescence, pH 4.5; activity change, negative = inhibition, % at 105 µM; 230,000 tested, under 10 active
GAA glycogen mod: GAA glycogen-cleavage inhibition or activation; recombinant GAA, glycogen substrate, Amplex Red glucose oxidase fluorescence; Potency, µM (titrated, usually from 76.4 µM), usual class: inhibitors; 300,000 compounds, 0.38% hits; AID 2100;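 further: the screen sought inhibitors and activators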
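Recombinant human enzyme (4 nM); glycogen substrate; 37 C, 40 min, pH 5.0. Readout: coupled glucose oxidase/Amplex Red fluorescence.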
GAA inh: alpha-glucosidase (human) inhibition | purified human GAA, 4-MU-alpha-glucoside fluorescence | Potency, µM (titrated, usually from 76.9 µM), most hits filed as inhibitors | 200,000 compounds, 0.005% hits
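Human enzyme at 4 nM with 400 uM 4-methylumbelliferyl-alpha-D-pyranoside, citrate/phosphate buffer pH 5.0, 0.005% Tween-20, 20 min at room temperature. Compounds up to 77 uM. 4-MU fluorescence (Ex 365/Em 440) read after NaOH/glycine stop; AC50 from Hill fit.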
aGlu spleen mod: lysosomal alpha-glucosidase (human) modulation | 240,000 compounds, 0.006% hits | P10253 | human spleen homogenate, 4-MU-alpha-glucoside fluorescence | Potency, µM (top dose mostly 79.9 µM), usual class: inhibitors
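Human spleen homogenate (1 ug) with 4-methylumbelliferyl-alpha-D-glucopyranoside (1 mM final) in 50 mM citrate/phosphate pH 5.0, 0.01% Tween-20; 40 min at 37 C. Stopped at pH 10; 4-MU fluorescence Ex 365/Em 440 nm; AC50 by Hill fit.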
A number is an active result; - = inactive; ? = inconclusive; . = not tested or not shown; [ ] = dose if it differs, or a comment. The call rests on the fitted dose curve; in most records, active means well fitted curve in the direction sought with a large enough effect; inconclusive means small, poorly fitted or top-dose-only effect, or another doubt; inactive means no such curve, though single readings can be large; an effect the other way counts as inactive or inconclusive.

SMILES	GLA spleen mod	GLA inh pH 4.5	GAA glycogen mod	GAA inh	aGlu spleen mod
COC(=O)c1ccc(CSc2cc(C)c3cccc(C)c3n2)o1	35µM	-	-	-	?
C#C[C@]1(O)CC[C@H]2C3CCC4=Cc5oncc5CC4(C)C3CCC21C (some centres undefined)	-	-	.	.	-
Cc1cc(C)cc(Nc2ccc(C(=O)O)cc2N)c1	?	-	?	?	-
O=C(c1ccc2ncsc2c1)N1CCN(c2ccccc2Cl)CC1	-	?	-	-	-
Cc1cc(NC(=O)CN2CCN(c3ccccc3O)CC2)no1	-	-	13µM	-	-
CCOC(=O)C1=C(C)NC(SCc2cc(=O)[nH][nH]2)=C(C#N)C1c1cccs1 (centres undefined)	-	-	31µM	-	-
C/C(=N\Nc1nc2ccccc2[nH]1)c1ccc2c(c1)OCO2	-	-	?	-	-
COc1ccc(OC)c(-c2csc(-c3c(N)c(C(=O)c4ccc(Cl)cc4)n4ccccc34)n2)c1	.	.	-	.	.
Cc1ccc(S(=O)(=O)NNC(=O)C(=O)NNc2ccccn2)cc1	-	-	3.5µM	-	-
O=[N+]([O-])/C(C=Nc1ccccc1O)=C\Nc1ccccc1O	-	-	3.5µM	.	-
CCN(CC)CCNC(=O)CCCCn1c(=S)[nH]c2c([nH]c3ccc(OC)cc32)c1=O	-	-	25µM	-	-
Cc1cnc(CNc2cc(-c3ccc(N(C)C)cc3)ncn2)cn1	-	.	.	.	-
CSc1ccccc1NC(=O)CN(C)CC(=O)Nc1cc(C)ccc1C	-	-	-	-	-
CCC12CN3CC(C)(CN(C1)C3c1c[nH]c3ccc(OC)cc13)C2=O (centres undefined)	.	.	-	.	.
Cc1cc(SCC(=O)N/N=C/c2ccc(O)c(O)c2)c(C)cc1Br	-	-	18µM	-	-
CC(C)(C)C(=O)/C=C/Nc1ccccc1O	-	-	14µM	-	-
C[N+](C)(C)CCC(=O)c1cccc2ccccc12	-	-	.	.	-
COCCn1c(NC(=S)NC(=O)C2CC2)cc(=O)[nH]c1=O	-	-	31µM	-	-
Cc1cc(C)c(-c2n[nH]c3c2C(c2ccccc2F)N(Cc2ccco2)C3=O)c(O)c1 (centres undefined)	.	.	-	.	.
O=C(CCSc1ccc(Cl)cc1)N1CCN(c2ccc(O)cc2)CC1	-	-	17.8µM	.	-
O=S(=O)(N/N=C\c1ccc(-c2ccccc2Cl)o1)c1ccccc1	-	-	25µM	-	-
Nc1ccc(NC(=O)NC2CCCCC2)cc1	-	-	17.8µM	-	-
C/C(CC(=O)Nc1ccc(Cl)c(Cl)c1)=N\NC(N)=S	-	-	7.9µM	-	-
CC(C)c1ccc(O)c(N)c1	-	-	10µM	-	-
CC(=O)Nc1cc(C(C)C)c(O)c(C(C)C)c1	-	-	11µM	-	-
SMILES	GLA spleen mod	GLA inh pH 4.5	GAA glycogen mod	GAA inh	aGlu spleen mod
C[C@H](N)C(=O)N[C@@H](Cc1ccc(F)cc1)C(=O)N[C@@H](CCCN=C(N)N)C(=O)N[C@@H](CC1CCCCC1)C(=O)N[C@@H](CCCCN=C(N)N)C(=O)N[C@@H](Cc1ccc(O)cc1)C(N)=O	-	.	.	.	-
CCc1ccc(OCc2ccccc2C(=O)Nc2ccc3nc(C)cc(N)c3c2)cc1	-	-	.	.	-
Cc1cnc(C(=O)OCC(=O)C23CC4CC(CC(C4)C2)C3)cn1	.	.	-	.	.
Cc1ccccc1S(=O)(=O)NNC(=O)C(=O)NNc1ccccn1	-	-	3.5µM	-	-
COc1ccc2c(c1)c(C(=O)N/N=C/c1ccc(O)c(O)c1)c(C)n2C	-	-	32µM	-	-
c1ccc(N2CCN(c3nc(-c4cccs4)nc4ccccc34)CC2)cc1	-	-	-	-	-
COc1ccc(/C=N/N=C(\N)c2nonc2N)cc1OC	-	-	-	-	-
CSCC[C@H](N)C(=O)N[C@@H](CO)C(=O)N[C@@H](CCCN=C(N)N)C(=O)N1CCC[C@H]1C(=O)N[C@@H](C)C(=O)N[C@@H](CS)C(=O)N1CCC[C@H]1C(=O)N[C@@H](CC(N)=O)C(=O)N[C@@H](CC(=O)O)C(=O)N[C@@H](CCCCN)C(=O)N[C@@H](Cc1ccc(O)cc1)C(=O)N[C@@H](CCC(=O)O)C(=O)O	-	.	.	.	-
COc1cccc([C@@H]2Oc3ccc(OC)cc3C[C@H]2OC(=O)N[C@H](C)C2CCCCC2)c1	-	-	.	.	-
COc1ccc(C)cc1NC(=O)C1CCN(S(C)(=O)=O)CC1	.	.	35µM	.	.
CCN1CCN(c2cc(C)c3cc(NC(=O)/C=C/c4cccc(Cl)c4)ccc3n2)CC1	.	.	-	.	.
CCOC(=O)NC1(NC(C)C)Oc2ccccc2O1	-	-	-	-	-
O=C(/C=C/Nc1ccccc1)c1ccccc1	-	-	-	-	-
COc1ccc2nc(C)cc(SCC(=O)N/N=C/c3ccc(O)c(O)c3)c2c1	-	-	7µM	-	-
Cn1c(SCC(=O)c2ccc(O)c(O)c2)nnc1-c1ccccc1	.	.	1.8µM	.	.
COc1ccc(/C=N/c2oc(-c3ccccc3)cc2C#N)cc1OC	-	-	25µM	-	-
CC[C@H](C)[C@H](NC(=O)[C@H](CCCNC(=N)N)NC(=O)[C@@H](NC(=O)[C@H](CCCNC(=N)N)NC(=O)[C@H](CCCCN)NC(=O)[C@H](CCCNC(=N)N)NC(=O)[C@@H](NC(=O)[C@H](CC(N)=O)NC(=O)[C@@H](N)CS)[C@@H](C)O)[C@@H](C)CC)C(=O)N[C@@H](CCC(N)=O)C(=O)N[C@@H](CCCNC(=N)N)C(=O)NCC(=O)N1CCC[C@H]1C(=O)NCC(=O)N[C@@H](CCCNC(=N)N)C(=O)N[C@@H](C)C(=O)N[C@@H](Cc1ccccc1)C(=O)N[C@H](C(=O)N[C@H](C(=O)N[C@H](C(=O)NCC(=O)N[C@@H](CCCCN)C(=O)O)[C@@H](C)CC)[C@@H](C)O)C(C)C	-	.	.	.	-
CC[C@H](C)[C@H](NC(=O)[C@H](C)NC(=O)[C@H](CC(=O)O)NC(=O)[C@H](CO)NC(=O)[C@@H](N)Cc1cnc[nH]1)C(=O)N[C@@H](Cc1ccccc1)C(=O)N[C@H](C(=O)N[C@@H](CCC(N)=O)C(=O)N[C@@H](CCC(N)=O)C(=O)N[C@@H](Cc1ccc(O)cc1)C(=O)N[C@@H](CO)C(=O)N[C@@H](CCCCN)C(=O)N[C@@H](CC(C)C)C(=O)N[C@@H](CC(C)C)C(=O)N[C@@H](C)C(=O)N[C@@H](CCCCN)C(=O)N[C@@H](CC(C)C)C(=O)N[C@@H](C)C(=O)N[C@@H](CC(C)C)C(=O)N[C@@H](CCC(N)=O)C(=O)N[C@@H](CCCCN)C(=O)N[C@@H](Cc1ccc(O)cc1)C(=O)N[C@@H](CC(C)C)C(=O)N[C@@H](C)C(=O)N[C@@H](CO)C(=O)N[C@H](C(=O)N[C@@H](CC(C)C)C(=O)NCC(=O)N[C@@H](CO)C(=O)N[C@@H](CCCNC(=N)N)C(=O)N[C@H](C(=O)N[C@@H](CO)C(=O)N1CCC[C@H]1C(=O)N1CCC[C@H]1C(=O)N1CCC[C@H]1C(N)=O)[C@@H](C)O)[C@@H](C)CC)[C@@H](C)O	-	.	.	.	-
Cc1ccc(Cl)cc1-n1c(=O)c2sc3ccccc3c2n(CC(=O)NC2CCCCC2)c1=O	.	.	-	.	.
CCOc1ccc(N(CC(=O)Nc2ccccc2CC)S(=O)(=O)c2c(C)[nH]c(=O)[nH]c2=O)cc1	.	.	-	.	.
O=C(Nc1ccccn1)C(=O)Nc1ccccn1	-	-	-	-	-
C/C(CC(=O)Nc1ccc(Cl)cc1Cl)=N\NC(=O)c1ccncc1	-	-	-	.	-
C/C(CC(=O)Nc1ccc(C)c(Cl)c1)=N\NC(=O)c1ccncc1	-	-	-	-	.
COc1ccc(NC(=O)CN(c2cc(C)cc(C)c2)S(=O)(=O)c2c(C)noc2C)cc1Cl	.	.	-	.	.
Cc1ccc2oc(=O)c(/C=C(\O)c3ccco3)nc2c1	-	-	?	.	-
SMILES	GLA spleen mod	GLA inh pH 4.5	GAA glycogen mod	GAA inh	aGlu spleen mod
COc1ccccc1C(=O)Nc1ccc2nc(SCC(=O)N3CCCC3)sc2c1	.	.	-	.	.
Cc1ccc(Nc2nc(=O)c3cccnc3s2)cc1	-	-	-	-	-
COc1ccc(NC(=S)NNC(=O)Cn2nc([N+](=O)[O-])cc2C)cc1	-	-	14µM	-	-
CCOc1ccc(C(=O)Nc2cc(-c3ccccc3)no2)cc1	.	.	-	.	.
CCCc1cc2c(=O)c(-c3cscn3)c(C(=O)OCC)oc2cc1O	-	-	-	-	-
Cc1cccc(Nc2cc(C)c3c(O)cccc3n2)c1C	-	-	10µM	-	-
CC1=NNC(=O)C1C(c1ccccc1)C1C(=O)NN=C1C (centres undefined)	-	-	13µM	?	-
Nc1cc(CN2C(=O)c3ccccc3C2=O)cc(Cl)c1O	-	-	7.94µM	-	-
CSc1ccccc1NC(=O)CN(C)CC(=O)NCc1ccccc1	35µM	-	-	-	?
CCC(C)c1ccc(O)c(N)c1 (centres undefined)	-	-	24.9µM	-	-
COc1cc(-c2nc3cnccn3c2Nc2ccc(C)cc2)ccc1O	-	-	11µM	-	-
Nc1ccccc1Nc1cc(-c2ccccc2)[nH]n1	-	-	7.9µM	-	-
Cc1ccc(Cc2cnc(NC(=O)c3ccc4c(c3)CC(c3ccccc3)OC4=O)s2)cc1 (centres undefined)	.	.	-	.	.
Cc1cccc(C(=O)Nc2cccc(C(=O)N3CCOCC3)c2)c1	-	-	-	-	-
Cc1cccc(NC(=S)N(C)C)c1C	-	-	-	-[15.4 µM]	-

Screening results from PubChem.
